Calls of active or inactive are those of the source.
What was measured:
[1] = small molecules captured by biotinylated probe aFSTL3 – biochemical, small-molecule microarray, fluorescence 635/667, stem cell growth factor project, primary screen (AID 1064); settings: higher = more signal;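 also: measures binding of the biotinylated anti-FSTL3 antibody to printed compounds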
[2] = binders from COS7 lysate, DM2A8 probe, primary screen, torsin A project, cell lysate, small-molecule microarray, fluorescence 635/667 (AID 1065); settings: higher = more signal, COS7 lysate expressing mutant human TOR1A
[3] = small molecules captured by biotinylated probe aFGF2 – biochemical, small-molecule microarray, fluorescence 635/667, stem cell growth factor project, primary screen (AID 1067); settings: higher = more signal;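 also: measures binding of biotinylated aFGF2 protein to printed compounds on slides; z-score merges feature fluorescence and signal-to-noise across triplicate slides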
[4] = small molecules captured by biotinylated probe aFGF10 – biochemical, small-molecule microarray, fluorescence 635/667, stem cell growth factor project, primary screen (AID 1071); settings: higher = more signal;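 also: score merges 667 nm spot intensity and signal to noise from triplicate slides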
[5] = target: Neurogenic locus notch homolog protein 2 (Homo sapiens) (UniProt Q04721); test: small molecules binding Notch2 protein – biochemical, small-molecule microarray, 635 nm fluorescence, stem cell growth factors, primary screen (AID 1073); settings: higher = more signal
[6] = target: Pro-neuregulin-1, membrane-bound isoform (Homo sapiens) (UniProt Q02297); test: small molecules binding neuregulin-1 protein – biochemical, small-molecule microarray, fluorescence 635/667, psychiatric disease protein project, primary screen (AID 1075); settings: NRG1 binding, 635 nm fluorescence, higher = more signal;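 also: score combines 667 nm spot fluorescence with signal to noise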
[7] = tested on: Neuregulin-1 EGF-like domain; test: small molecules binding NRG1 EGF domain – biochemical, small-molecule microarray, 635 nm fluorescence, primary screen (AID 1081); settings: higher = more signal;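 also: binding of the protein to compounds printed on small-molecule microarray slides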
[8] = FRG1 expression reporter modulators in myotubes – cell-based, C2C12 myotubes, firefly/Renilla luciferase, luminescence, FRG1 inhibition for FSHD, primary screen (AID 1084); settings: FRG1 promoter luciferase, higher = more signal, called active from +8 up or from −8 down
[9] = small molecules captured by biotinylated probe aFST – biochemical, small-molecule microarray, fluorescence 635/667, stem cell growth factor project, primary screen (AID 1086); settings: higher = more signal;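 also: score merges 667 nm fluorescence with signal-to-noise of each printed compound spot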
[10] = binders of probe aHhip on microarray, primary screen, stem cell growth factor project, biochemical, small-molecule microarray, fluorescence 635/667 (AID 1087); settings: higher = more signal;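 also: score merges spot fluorescence at 667nm with spot signal to noise ratio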
[11] = tested on: PRMT1 (protein arginine N-methyltransferase 1); test: small molecules binding arginine methyltransferase PRMT1 – biochemical, small-molecule microarray, 635 nm fluorescence, primary screen (AID 1088); settings: higher = more signal;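 also: binding of Prmt1 protein to compounds spotted on small-molecule microarray slides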
[12] = growth effects on S. cerevisiae YJM789 – YJM789 clinical isolate, OD600, 24 h, basal, primary screen (AID 1089); settings: higher = more signal, called active from +8 up or from −8 down;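 also: growth of clinical yeast isolate S. cerevisiae YJM 789 seeded 1000 cells per well; test concentration not given here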
[13] = S. pombe growth modifiers, basal conditions – strain 972, OD600, 24 h, no modulator, primary screen (AID 1090);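 also: basal condition with compound alone and no growth modifier present; test concentration not given here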; settings: S. pombe 972 growth, higher = more signal, called active from +8 up or from −8 down
[14] = budding yeast growth modifiers under rapamycin – strain BY4716, OD600, 96 h, primary screen (AID 1091); also: test concentration not given here; settings: S. cerevisiae BY4716 + rapamycin, higher = more signal, called active from +8 up or from −8 down
[15] = target: Torsin-1A-interacting protein 2 (Homo sapiens) (UniProt Q8NFQ8); test: small molecules binding lysate-expressed LULL1 – cell lysate, human LULL1 lysate, 635/667 nm fluorescence, primary screen (AID 1092); settings: small-molecule microarray, hLULL1 lysate binding, 635 nm fluorescence; higher = more signal;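 also: probe is lysate of COS7 cells overexpressing human LULL1; score merges per-feature 667 nm fluorescence with signal-to-noise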
[16] = optical density change of DRC41 E. coli – strain DRC41, OD650, 24 h, E. coli filamentation project, primary screen (AID 1093);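 also: MC1000 strain lacking acrAB efflux and sulA so SOS filamentation is blocked; test concentration not given here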; settings: E. coli DRC41 growth, higher = more signal, called active from +8 up or from −8 down
[17] = probe aLefty2 binding to arrayed compounds – biochemical, biotinylated probe, 635/667 nm fluorescence, primary screen (AID 1094); settings: small-molecule microarray, higher = more signal;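 also: score merges spot fluorescence near 667 nm with spot signal-to-noise ratio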
[18] = tested on: Noggin (protein binding on small-molecule microarray); test: small molecules binding Noggin protein – biochemical, 635/667 nm fluorescence, primary screen (AID 1095); settings: 635 nm fluorescence, higher = more signal;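 also: score merges 667 nm feature fluorescence with signal to noise over triplicate slides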
[19] = target: Neurogenic locus notch homolog protein 3 (Homo sapiens) (UniProt Q9UM47); test: small molecules binding NOTCH3 protein – biochemical, 635/667 nm fluorescence, primary screen (AID 1096); settings: small-molecule microarray, 635 nm fluorescence, higher = more signal
[20] = probe aEGFR binding to arrayed compounds – biochemical, biotinylated probe, 635/667 nm fluorescence, primary screen (AID 1097); settings: small-molecule microarray, higher = more signal;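 also: probe is a biotinylated anti-EGFR antibody binding compounds printed on slides; score combines fluorescence near 667 nm and signal to noise of each spot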

Torsin-1A-interacting protein 2 (Homo sapiens), sequence (Q8NFQ8 whole entry, looked up): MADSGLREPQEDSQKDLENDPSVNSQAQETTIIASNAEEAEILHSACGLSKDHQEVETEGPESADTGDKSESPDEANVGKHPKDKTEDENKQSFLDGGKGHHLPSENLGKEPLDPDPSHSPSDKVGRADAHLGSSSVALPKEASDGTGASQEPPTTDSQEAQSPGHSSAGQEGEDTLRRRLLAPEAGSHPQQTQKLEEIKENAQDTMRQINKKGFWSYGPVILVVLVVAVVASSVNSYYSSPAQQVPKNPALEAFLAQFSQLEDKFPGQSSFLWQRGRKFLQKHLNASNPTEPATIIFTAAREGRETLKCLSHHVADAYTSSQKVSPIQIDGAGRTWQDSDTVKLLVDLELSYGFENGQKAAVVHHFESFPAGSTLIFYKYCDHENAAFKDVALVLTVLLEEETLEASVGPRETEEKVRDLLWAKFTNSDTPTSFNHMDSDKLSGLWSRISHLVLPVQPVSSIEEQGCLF
Neurogenic locus notch homolog protein 2 (Homo sapiens), sequence (Q04721 whole entry, looked up, canonical isoform): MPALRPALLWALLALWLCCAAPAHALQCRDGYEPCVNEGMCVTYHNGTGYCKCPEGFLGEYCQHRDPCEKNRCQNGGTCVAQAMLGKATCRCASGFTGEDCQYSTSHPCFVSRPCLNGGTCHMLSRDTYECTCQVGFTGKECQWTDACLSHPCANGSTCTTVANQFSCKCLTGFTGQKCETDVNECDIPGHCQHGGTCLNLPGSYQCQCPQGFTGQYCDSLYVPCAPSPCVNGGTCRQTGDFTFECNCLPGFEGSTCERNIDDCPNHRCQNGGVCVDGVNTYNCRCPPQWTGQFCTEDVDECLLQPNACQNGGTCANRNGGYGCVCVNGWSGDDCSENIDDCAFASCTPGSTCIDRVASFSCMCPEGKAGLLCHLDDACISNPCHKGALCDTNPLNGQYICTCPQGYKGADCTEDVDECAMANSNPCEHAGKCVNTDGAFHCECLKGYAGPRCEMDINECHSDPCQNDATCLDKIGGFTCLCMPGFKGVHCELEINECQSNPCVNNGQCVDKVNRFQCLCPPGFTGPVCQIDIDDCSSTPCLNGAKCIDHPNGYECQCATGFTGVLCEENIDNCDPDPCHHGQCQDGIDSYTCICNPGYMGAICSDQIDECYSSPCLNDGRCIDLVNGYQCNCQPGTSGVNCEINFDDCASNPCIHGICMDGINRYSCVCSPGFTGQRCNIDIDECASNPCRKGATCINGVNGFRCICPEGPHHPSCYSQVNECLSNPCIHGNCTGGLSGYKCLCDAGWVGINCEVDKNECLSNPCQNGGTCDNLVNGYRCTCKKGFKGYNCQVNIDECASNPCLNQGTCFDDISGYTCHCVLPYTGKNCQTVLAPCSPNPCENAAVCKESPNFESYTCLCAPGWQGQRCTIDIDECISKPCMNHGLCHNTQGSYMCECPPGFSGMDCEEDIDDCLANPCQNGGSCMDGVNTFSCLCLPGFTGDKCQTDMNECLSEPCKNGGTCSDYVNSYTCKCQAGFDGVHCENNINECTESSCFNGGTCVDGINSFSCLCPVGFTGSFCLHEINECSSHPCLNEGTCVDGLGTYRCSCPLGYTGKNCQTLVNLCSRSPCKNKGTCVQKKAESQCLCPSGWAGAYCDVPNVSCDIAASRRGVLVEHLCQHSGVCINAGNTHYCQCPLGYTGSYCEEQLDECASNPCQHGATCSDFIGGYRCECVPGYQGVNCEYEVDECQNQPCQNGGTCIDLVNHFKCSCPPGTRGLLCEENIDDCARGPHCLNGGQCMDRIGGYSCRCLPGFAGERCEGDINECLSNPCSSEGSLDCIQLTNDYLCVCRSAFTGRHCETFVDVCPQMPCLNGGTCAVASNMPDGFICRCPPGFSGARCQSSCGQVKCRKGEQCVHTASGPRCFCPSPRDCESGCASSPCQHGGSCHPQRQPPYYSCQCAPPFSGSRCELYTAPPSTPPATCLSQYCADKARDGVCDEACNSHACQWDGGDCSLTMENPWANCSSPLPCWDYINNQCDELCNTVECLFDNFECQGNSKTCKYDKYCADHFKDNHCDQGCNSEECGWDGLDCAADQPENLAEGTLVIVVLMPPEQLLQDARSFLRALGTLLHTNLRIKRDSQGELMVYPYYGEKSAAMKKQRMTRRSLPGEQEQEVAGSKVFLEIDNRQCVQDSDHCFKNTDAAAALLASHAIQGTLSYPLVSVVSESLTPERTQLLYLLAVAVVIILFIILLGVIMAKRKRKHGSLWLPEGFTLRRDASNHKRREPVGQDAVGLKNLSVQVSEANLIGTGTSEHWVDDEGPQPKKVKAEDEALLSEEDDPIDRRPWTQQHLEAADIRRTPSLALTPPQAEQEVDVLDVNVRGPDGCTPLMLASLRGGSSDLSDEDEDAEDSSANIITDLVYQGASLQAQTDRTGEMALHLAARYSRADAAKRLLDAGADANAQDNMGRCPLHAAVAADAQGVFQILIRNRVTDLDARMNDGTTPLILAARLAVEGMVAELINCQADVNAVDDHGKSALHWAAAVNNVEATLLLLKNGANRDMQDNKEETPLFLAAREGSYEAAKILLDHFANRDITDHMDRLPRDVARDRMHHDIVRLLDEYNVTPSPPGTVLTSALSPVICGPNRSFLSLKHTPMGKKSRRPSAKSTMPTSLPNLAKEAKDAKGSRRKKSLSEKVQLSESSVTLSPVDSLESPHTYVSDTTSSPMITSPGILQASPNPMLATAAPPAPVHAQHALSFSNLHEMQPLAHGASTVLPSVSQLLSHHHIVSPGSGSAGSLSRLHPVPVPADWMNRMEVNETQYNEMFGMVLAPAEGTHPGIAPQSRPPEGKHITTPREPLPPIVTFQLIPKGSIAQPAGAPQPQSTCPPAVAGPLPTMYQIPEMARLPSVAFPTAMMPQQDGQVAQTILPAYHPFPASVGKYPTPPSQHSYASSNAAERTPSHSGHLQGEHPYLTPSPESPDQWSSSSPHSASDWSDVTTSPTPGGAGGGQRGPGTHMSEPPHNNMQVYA
Pro-neuregulin-1, membrane-bound isoform (Homo sapiens), sequence (Q02297 whole entry, looked up, the tested form may be a part, canonical isoform): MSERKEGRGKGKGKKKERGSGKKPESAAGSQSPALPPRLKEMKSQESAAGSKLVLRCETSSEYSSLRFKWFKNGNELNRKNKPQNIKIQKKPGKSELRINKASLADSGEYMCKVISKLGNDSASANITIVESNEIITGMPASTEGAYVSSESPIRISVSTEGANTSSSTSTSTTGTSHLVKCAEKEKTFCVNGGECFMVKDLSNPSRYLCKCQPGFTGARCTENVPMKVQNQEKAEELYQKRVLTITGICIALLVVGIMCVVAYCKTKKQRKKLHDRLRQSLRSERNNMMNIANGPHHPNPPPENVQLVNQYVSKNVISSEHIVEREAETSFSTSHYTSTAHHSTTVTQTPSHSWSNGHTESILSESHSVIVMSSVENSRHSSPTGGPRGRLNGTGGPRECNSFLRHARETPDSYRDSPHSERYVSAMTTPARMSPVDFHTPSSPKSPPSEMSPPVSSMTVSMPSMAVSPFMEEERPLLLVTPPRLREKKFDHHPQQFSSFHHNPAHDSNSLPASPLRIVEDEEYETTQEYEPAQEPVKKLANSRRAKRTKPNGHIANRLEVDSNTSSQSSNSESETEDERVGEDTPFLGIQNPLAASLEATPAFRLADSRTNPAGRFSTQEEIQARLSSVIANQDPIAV

Row | SMILES | composite z-score [1] | composite z-score [2] | composite z-score [3] | composite z-score [4] | composite z-score [5] | composite z-score [6] | composite z-score [7] | z-score [8] | composite z-score [9] | composite z-score [10] | composite z-score [11] | z-score [12] | z-score [13] | z-score [14] | composite z-score [15] | z-score [16] | composite z-score [17] | composite z-score [18] | composite z-score [19] | composite z-score [20]
1 | O=C1O[C@@H](c2ccccc2)[C@@H](c2ccccc2)N2[C@@H](c3ccc(O)cc3)[C@]3(C(=O)Nc4ccc(C#CC5=CCCCC5)cc43)[C@@H](C(=O)O)[C@H]12 | 0.638 | 1.56 | -0.0908 | 0.725 | 0.798 | 1.2 | 1.14 | -0.611 (inactive) | 0.437 | 0.0274 | 1.53 | -2.6 (inactive) | -3.2 (inactive) | -2.21 (inactive) | 2.86 | 3.68 (inactive) | 0.246 | 0.878 | 0.925 | -0.0315
2 | COCCOC(=O)N1C(=O)[C@@]2(c3cc(C#CCNC(N)=O)ccc31)[C@H](C(=O)N1CCN(c3ncccn3)CC1)[C@H]1C(=O)O[C@H](c3ccccc3)[C@H](c3ccccc3)N1[C@@H]2c1ccccc1OCCO | 0.397 | 0.242 | 0.0811 | 0.947 | 1.12 | 0.727 | 1.09 | -0.311 (inactive) | 1.28 | -0.204 | 1.47 | 2.12 (inactive) | 1.71 (inactive) | 4.95 (inactive) | 1.79 | 1.72 (inactive) | 0.181 | 0.808 | 1.12 | -0.0286
3 | [N-]=[N+]=NCc1ccccc1C[C@@]1(C(=O)N2CCOCC2)N=C(c2ccc(OCCCO)cc2)O[C@@H]1c1ccccc1CN=[N+]=[N-] | 0.998 | 0.232 | 0.266 | 1.01 | 1.52 | 1.91 | 1.37 | -3.63 (inactive) | 1.57 | 0.156 | 1.58 | 0.466 (inactive) | -0.559 (inactive) | 28 (active) | 3.28 | 0.291 (inactive) | 0.743 | 0.631 | 0.967 | 0.662
